High-throughput results (PubChem BioAssay)
EWS-Fli block: EWS/Fli transcriptional activity inhibition; A673 NR0B1-luciferase reporter, viability-normalised; inhibition, % at 12.6 µM; 350,000 compounds, 0.67% hits; AID 651661;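 active = mean inhibition of at least 50% after viability correction, with every replicate also passing that limit; inconclusive = mean reaches 50% but only one of two replicates passes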;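 also: firefly luciferase signal divided by Alamar Blue viability fluorescence both relative to DMSO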
PAX8 inh HTS: lowers PAX8-driven luciferase in RMG-I cells; RMG-I TPO-luciferase reporter, SteadyGlo, 24 h; inhibition, % at 12.6 µM; 360,000 compounds, 1.2% hits;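 active = mean replicate inhibition at least 60% with every replicate also reaching 60%; inconclusive = only one of the two criteria is met; inactive = mean below 60% and not all replicates reaching 60%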;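 also: luciferase light reporting Pax8 driven TPO promoter activity; plate controls were median of neutral control wells for no effect and mitoxantrone controls for full effect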
LGR2 antag: Drosophila LGR2 receptor signaling inhibition; HEK293 LGR2, CRE-luciferase, bursicon-stimulated, 4 h; inhibition, % at 9.99 µM; 380,000 compounds, 0.35% hits;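 active = drop in luminescence signal, shown as inhibition above about 50% in the replicate tests, limit read from the data, passing the limit was not always enough; inconclusive = probably only some replicates passing the limit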;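 also: agonist challenge used bursicon conditioned medium at about half maximal strength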
TWEAK Fn14 block: TWEAK-Fn14 signaling inhibition; 360,000 compounds, 2% hits; inhibition, % at 10 µM; AID 1159606; TWEAK-stimulated Fn14 reporter cells, luciferase luminescence, 8 h; in the data active = inhibition above about 50%
TROY signal inh: TROY signaling inhibition; Q293 LMP1-TROYcd NF-kB luciferase reporter, 4 h; inhibition, % at 10 µM; 360,000 compounds, 0.98% hits;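 active = compounds whose plate-normalised and pattern-corrected inhibition of the luciferase reporter signal at the single screening dose is 50% or more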
* = called active by the depositor; ? = inconclusive; . = not tested or not shown; ! = repeats disagree. Only some compounds are listed: those with a hit (about 2.8% of all), similar ones and a draw of the others.

SMILES	EWS-Fli block	PAX8 inh HTS	LGR2 antag	TWEAK Fn14 block	TROY signal inh
Oc1ccc(-c2cc(-c3ccc(O)cc3)nc(-c3ccccc3)n2)cc1	19.3	31.5	12.1	43.9	53.7*
C(=C\c1ccccc1)/CN1CCN(C(c2cc3ccccc3o2)c2nnnn2-c2ccc3c(c2)OCCO3)CC1 (configuration not stated)	-24.5	-5.0	-4.1	68.5*	-0.5
Cc1nc2cc(-c3ccc(Cl)cc3)nn2c(C)c1CCC(=O)NCc1ccco1	56.9*	-15.1	-31.0	44.8	6.9
Cc1sc2ncnc(N/N=C/c3ccc(O)cc3)c2c1C	1.9	32.4	-7.1	51.6*	-0.6
CC(=O)Nc1ccc(C(=O)CSc2cc(C)c3cccc(C)c3n2)cc1	-3.1	122.7*	17.8	-12.0	7.2
NC(=O)[C@H]1[C@@H]2C(=O)O[C@@H](c3ccccc3)[C@@H](c3ccccc3)N2[C@@H](c2ccc(OCCO)cc2)[C@]12C(=O)Nc1ccccc12	-17.6	-57.7	.	.	.
O=C(COc1ccccc1-c1ccccc1)N/N=C/c1ccc2ccccc2c1	39.7	93.5*	-5.2	2.0	27.6
COc1ccc(CN(C)C[C@H]2OCCCC[C@H](C)Oc3ccc(NS(=O)(=O)c4ccc(OC)cc4)cc3C(=O)N([C@H](C)CO)C[C@@H]2C)cc1	78.1*	-4.0	4.8	.	.
C[C@@H]1CCCCO[C@H](CN(C)Cc2ccc(C(F)(F)F)cc2)[C@@H](C)CN([C@@H](C)CO)C(=O)c2cc(NS(=O)(=O)c3ccc(F)cc3)ccc2O1	31.5	103.1*	15.5	.	.
C/C=C/c1ccc([C@H]2[C@@H](CO)N3CCCCN(C(=O)Nc4ccc(F)cc4)C[C@H]23)cc1	12.3	4.4	7.5	.	.
COc1ccc(NC(=S)NC(=O)c2cccnc2)cc1	-7.3	7.3	2.0	-24.6	-5.7
O=C(/C=C/c1ccc(N2CCCCC2)c([N+](=O)[O-])c1)c1ccc(O)cc1	-73.8	-53.2	-57.8	14.4	48.7
C[C@@H]1CN([C@@H](C)CO)S(=O)(=O)c2ccc(-c3ccc(F)cc3)cc2O[C@@H]1CN(C)C(=O)Nc1ccccc1F	13.9	.	20.6	.	.
Oc1ccc(C=NNc2nc3ccccc3s2)c(O)c1	-42.5	14.2	?	59.8*	2.6
Cc1ccc(NC(=O)C2CCCN(S(=O)(=O)c3cccc4nonc34)C2)cc1 (configuration not stated)	4.6	-3.9	-9.6	-12.7	20.6
COC(=O)C[C@@H]1C[C@@H]2c3cc(NC(=O)Nc4ccccc4F)ccc3O[C@@H]2[C@@H](CO)O1	-17.6	.	-30.0	.	.
Cc1cc(C(=O)COC(=O)Cc2n[nH]c(=O)c3ccccc23)c(C)n1-c1ccc2c(c1)OCCO2	13.8	6.0	.	68.3*	38.5
O=C(NCc1ccc2c(c1)OCO2)c1ccccc1	-8.4	-5.8	-16.0	-6.3	-5.5
CCC(C)c1ccc(S(=O)(=O)N2CCN(C(=O)COc3ccc4c(C)cc(=O)oc4c3)CC2)cc1 (configuration not stated)	.	.	.	57.6*	.
COc1ccc(C(=O)NCCSc2ccccc2)cc1	.	-17.0	26.5	60.7*	13.6
NC(=O)c1c(NC(=O)c2ccccc2)sc2c1CCc1ccccc1-2	.	.	-95.1	56.1*	-30.1
Cc1cc(C)nc(SCC(=O)c2cc3ccccc3oc2=O)n1	.	.	.	-3.7	0.2
O=C(Nc1ccccc1)Nc1ccc2c(c1)[C@H]1C[C@@H](CC(=O)N3CCOCC3)O[C@H](CO)[C@H]1O2	-0.6	-6.8	9.4	.	.
Cc1ccc(S(=O)(=O)Nc2ccc3c(c2)C(=O)N([C@@H](C)CO)C[C@@H](C)[C@H](CN(C)Cc2ccc(C(F)(F)F)cc2)OCCCC[C@@H](C)O3)cc1	45.3	107.6*	24.3	.	.
Cc1cc(NC(=O)CSc2cn(CCNC(=O)c3ccc(Cl)cc3)c3ccccc23)no1	-25.4	-117.3	9.7	66.9*	70.7*
SMILES	EWS-Fli block	PAX8 inh HTS	LGR2 antag	TWEAK Fn14 block	TROY signal inh
CN(C)S(=O)(=O)Oc1cccc(C(=O)Nc2cccc(Cl)c2)c1	.	-215.7	.	15.4	-8.2
C[C@@H]1CN([C@H](C)CO)C(=O)c2cc(NS(=O)(=O)c3cn(C)cn3)ccc2O[C@@H]1CN(C)C(=O)Nc1ccc(F)cc1	0.4	13.3	-2.2	.	.
NC(N)=N/N=C/c1ccc(Br)cc1	56.0*	-15.2	-17.4	27.8	4.8
O=C(Nc1nc(-c2cccs2)c(-c2cccs2)s1)C1(c2ccccc2)CC1	5.1	102.4*	-10.2	10.6	-1.1
O=C(Nc1ccc2ccccc2c1)c1ccccc1Cl	-5.6	-153.9	-7.4	14.6	-44.3
Cc1cc(OCc2cc(C(=O)N3CCC(Oc4cccnc4)CC3)no2)cc(C)c1Cl	.	14.8	19.4	26.9	50.5*
Cc1noc(C)c1COC(=O)c1cccc(S(=O)(=O)N2c3ccccc3CC2C)c1 (configuration not stated)	.	.	.	52.8*	18.7
OC[C@H]1CC[C@@H]2O[C@H](CCc3ccc(C#CCc4ccccc4)cc3)[C@H](n3cc(-c4ccccc4)nn3)C[C@@H]2O1	-8.0	18.3	.	.	.
CSc1nnc(NC(=O)c2nc(S(=O)(=O)Cc3ccccc3)ncc2Cl)s1	.	17.1	-15.6	98.1*	25.8
COc1ccc(N2CCN(CCCn3c(=S)[nH]c4ccccc4c3=O)CC2)cc1	-20.8	3.3	8.7	-50.2	-7.3
COC(=O)C[C@@H]1CC[C@@H]2[C@H](COc3ccc(NC(=O)NCc4ccccc4)cc3C(=O)N2C)O1	1.1	-19.8	-4.3	.	.
Cc1ccnc(NC(=O)/C=C/c2cccs2)c1	.	.	13.4	53.5*	-9.1
CCOC(=O)CCS(=O)(=O)c1nc(-c2ccccc2)cc(C(F)(F)F)n1	.	.	.	83.5*	46.2
Cc1ccc(-c2ccc3c(c2)O[C@@H](CN(C)Cc2ccncc2)[C@H](C)CN([C@H](C)CO)S3(=O)=O)cc1	74.2*	.	1.5	.	.
COc1cc(/C=N/n2c(-c3ccc4c(c3)NC(=O)CO4)csc2=Nc2cccc(C)c2)ccc1O	.	30.1	-22.7	65.3*	12.3
C[C@@H]1CN([C@H](C)CO)C(=O)c2cc(N(C)C)ccc2O[C@@H]1CN(C)C(=O)Nc1ccc(F)cc1	-8.4	-2.8	13.5	.	.
CC(Sc1ncnc2ccccc12)C(=O)Nc1ccc2c(c1)OCCO2 (configuration not stated)	.	63.1*	-7.8	42.1	-31.4
C[C@H]1CN([C@@H](C)CO)C(=O)Cc2cc(NC(=O)Nc3ccc4c(c3)OCO4)ccc2O[C@@H]1CN(C)C(=O)NC1CCCCC1	-9.4	-15.2	1.7	.	.
CCC(C)Nc1nc(CN2CCOCC2)nc2sc3c(c12)CCC3 (configuration not stated)	.	.	.	74.6*	.
C=CCNc1nc(-c2sc(NC(C)=O)nc2C)cs1	.	-28.2	.	-0.5	-25.5
CCS(=O)(=O)c1ncc(Cl)c(C(=O)Nc2ccccc2OC)n1	?	5.1	11.6	95.0*	73.0*
CCCc1cc(C(=O)Nc2sc(C)c(CC)c2C#N)no1	-0.6	-31.8	-4.7	-24.3	-26.4
C[C@H](CO)N1C[C@H](C)[C@@H](CN(C)Cc2ccc(-c3ccccc3)cc2)Oc2ncc(-c3cccnc3)cc2C1=O	68.7*	.	-1.9	.	.
